The values that follow come from PubChem BioAssay.

Values without a mark were called inactive.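 How the source made its calls, unless noted: active means percent response above a set limit, the screen-wide mean plus 3 SD (cut at about 130% in these data); inactive means the rest.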 Records with an inconclusive call do not appear.

A short description of the first assay: modulators of CIT2-GFP expression in yeast, primary screen, S. cerevisiae, GFP fusion, multiplex flow cytometry (AID 1870).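 Further: barcoded CIT2-GFP strain pooled with four other GFP strains with rapamycin as positive control; median GFP fluorescence per well over plate mean of DMSO wells so 100% = DMSO.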 Conditions: 3 h, at 10 µM, hits give high values.
Take `Cc1nc(-c2coc3c(CN(C)C)c(O)ccc3c2=O)cs1`: the percent response of DMSO control is 104%.
Still for that read-out and setting: the value for `COCCCN1C(=O)C(=O)/C(=C(/O)c2ccc3c(c2)CC(C)O3)C1c1cccnc1` (stereo not drawn) was 101%; that for `O=C(Nc1ccccc1C(=O)N1CCCCCC1)c1ccccc1Cl` was 94.9%.
Take `Fc1ccc(-c2cc(-c3ccccc3)nc(-n3cccn3)n2)cc1`: the percent response of DMSO control was 99.3%.
Same read-out and setting: in the case of `NS(=O)(=O)c1cc2c(cc1Cl)NC(C(Cl)Cl)NS2(=O)=O` (stereo not drawn) it was 102%.
For the compound `CCC(C(=O)Nc1ccc2c(c1)OCCO2)c1ccccc1` (stereo not drawn), the percent response of DMSO control is 101%.
On to `c1ccc(CNc2ncnc3nc[nH]c23)cc1`, for which the percent response of DMSO control was 90.8%.
On to `Cc1cc(/C=N/O)c(C)n1-c1ccc(Br)cc1`, for which the percent response of DMSO control was 96.5%.
In the case of `COc1ccc(/C=C/C(=O)c2cc3cccc(OC)c3oc2=O)cc1`, the percent response of DMSO control was 103%.
On the same count and under the same terms, the value for `Cc1ccc(C2=NOC(=O)/C2=C\C=C\c2ccccc2)cc1` was 108%; that for `CCc1ccc(/C=C2\Oc3cc(OC(=O)N4CCOCC4)ccc3C2=O)cc1` was 83.4%.
On the same count and under the same terms, in the case of `COc1cc(NC(=S)NN2CCN(C)CC2)cc(OC)c1OC` it was 116%; in that of `C[C@]12CCC3C(CC=C4C[C@@H](O)CC[C@@]43C)C1CCC2[C@]1(C)CCC(=O)O1` (stereo partly drawn), 109%.
On the same count and under the same terms, the value for `COC(=O)c1cc(OC)c(OC)cc1NC(=O)CN1C(=O)c2ccccc2C1=O` was 93.9%.
As to `c1ccc(CN(CC2=NCCN2)c2ccccc2)cc1`, the percent response of DMSO control was 101%.
For `Cc1oncc1C(=O)Nc1ccc(C(F)(F)F)cc1`, the percent response of DMSO control is 101%.
Still for that read-out and setting: in the case of `Cn1cc(C2N3CC4(C)CN2CC(C)(C3)C4=O)c2ccccc21` (stereo not drawn) it was 98.9%; in that of `CCCCOc1cc(C(=O)NCCN(CC)CC)c2ccccc2n1`, 106%.
Still for that read-out and setting: in the case of `O=C(CSCc1ccccc1)NCCCN1CCOCC1` it was 104%; in that of `COC(=O)c1ccc(OCCCCN2CC(C)OC(C)C2)cc1` (stereo not drawn), 105%.
For the compound `CCOc1ccc(C(=O)NC(C)C2COc3ccccc3O2)cc1` (stereo not drawn), the percent response of DMSO control was 95.7%.
Same read-out and setting: in the case of `CSCC[C@H](NC(=O)OC(C)(C)C)C(=O)N1CCC(C(=O)N[C@@H](C)C(=O)O)CC1` it was 102%.
`O=C(N/C(=C/C=C\c1ccccc1)C(=O)N1CCOCC1)c1ccc(Br)cc1`: the percent response of DMSO control is 100%.
On the same count and under the same terms, the value for `COc1ccc2[nH]c(=O)c(CN(C(=O)c3ccco3)C(C)C)cc2c1` was 103%; that for `COc1cc(-c2cccs2)cc(=O)c2c(C)oc(C)c12` was 84.4%.
The same measure, in the same setting: the value for `CCC(=O)O[C@]1(C(=O)CCl)[C@@H](C)C[C@H]2[C@@H]3CCC4=CC(=O)C=C[C@]4(C)[C@@]3(F)[C@@H](O)C[C@@]21C` was 106%; that for `COCCN(CCOC)Cc1c(C)[nH]c2c(C)c(C)ccc2c1=O` was 97.6%; that for `COc1ccccc1/C=C/C(=O)OCCN1CCOCC1` was 114%.
For `c1ccc(Cn2nnc3cnccc32)cc1`, the percent response of DMSO control is 104%.
Consider `Nc1cnn(C2OC(CO)C(O)C2O)c(=O)n1` (stereo not drawn), for which the percent response of DMSO control was 100%.
For the compound `Cc1ccc(C(=O)Nc2ccccc2C(=O)NC(C(=O)O)C(C)C)cc1` (stereo not drawn), the percent response of DMSO control was 89.1%.
`NC(CO)C(=O)NNCc1ccc(O)c(O)c1O` (stereo not drawn): the percent response of DMSO control is 98.6%.
On the same count and under the same terms, in the case of `CC12CCCCN1CCCc1c2[nH]c2ccccc12` (stereo not drawn) it was 115%; in that of `CN(C)CCN(Cc1ccc(Cl)cc1)c1ccccn1`, 114%.
As for `CSc1cccc(NC(=O)/C=C/c2ccccc2)c1`, the percent response of DMSO control was 88.6%.
As for `Cc1oc2cc(O)cc(O)c2c(=O)c1-c1ccc2c(c1)OCCCO2`, the percent response of DMSO control was 88.2%.
With `CNC(=O)Oc1ccc2c(c1)[C@]1(C)CCN(C)[C@@H]1N2C`, the percent response of DMSO control is 86%.
`CCCCNc1ccc(C(=O)OCCN(C)C)cc1`: the percent response of DMSO control was 98.9%.
On to `O=C(COc1cc(O)c2c(=O)c3ccccc3oc2c1)OCc1ccccc1`, for which the percent response of DMSO control was 109%.

The nature of another assay: modulators of LAP4-GFP expression in yeast, primary screen, S. cerevisiae, multiplex flow cytometry (AID 1873;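 active means GFP signal, as percent of the solvent control, above the screen mean plus 3 SD, about 149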). The conditions noted are these: 3 h, at 10 µM, hits give high values.
In the case of `Cc1nc(-c2coc3c(CN(C)C)c(O)ccc3c2=O)cs1`, the GFP response vs DMSO is 85.8%.
The same measure, in the same setting: the value for `COCCCN1C(=O)C(=O)/C(=C(/O)c2ccc3c(c2)CC(C)O3)C1c1cccnc1` (stereo not drawn) was 114%; that for `O=C(Nc1ccccc1C(=O)N1CCCCCC1)c1ccccc1Cl` was 96.5%.
For `Fc1ccc(-c2cc(-c3ccccc3)nc(-n3cccn3)n2)cc1`, the GFP response vs DMSO is 97.2%.
On the same count and under the same terms, in the case of `NS(=O)(=O)c1cc2c(cc1Cl)NC(C(Cl)Cl)NS2(=O)=O` (stereo not drawn) it was 108%; in that of `CCC(C(=O)Nc1ccc2c(c1)OCCO2)c1ccccc1` (stereo not drawn), 113%; in that of `c1ccc(CNc2ncnc3nc[nH]c23)cc1`, 90.1%.
Regarding `Cc1cc(/C=N/O)c(C)n1-c1ccc(Br)cc1`, the GFP response vs DMSO is 93.7%.
On to `COc1ccc(/C=C/C(=O)c2cc3cccc(OC)c3oc2=O)cc1`, for which the GFP response vs DMSO was 106%.
For `Cc1ccc(C2=NOC(=O)/C2=C\C=C\c2ccccc2)cc1`, the GFP response vs DMSO was 139%.
Consider `CCc1ccc(/C=C2\Oc3cc(OC(=O)N4CCOCC4)ccc3C2=O)cc1`, for which the GFP response vs DMSO is 125%.
Same read-out and setting: the value for `COc1cc(NC(=S)NN2CCN(C)CC2)cc(OC)c1OC` was 92%; that for `C[C@]12CCC3C(CC=C4C[C@@H](O)CC[C@@]43C)C1CCC2[C@]1(C)CCC(=O)O1` (stereo partly drawn) was 84.6%.
Still for that read-out and setting: the value for `COC(=O)c1cc(OC)c(OC)cc1NC(=O)CN1C(=O)c2ccccc2C1=O` was 118%; that for `c1ccc(CN(CC2=NCCN2)c2ccccc2)cc1` was 78.7%.
Take `Cc1oncc1C(=O)Nc1ccc(C(F)(F)F)cc1`: the GFP response vs DMSO was 124%.
Same read-out and setting: in the case of `Cn1cc(C2N3CC4(C)CN2CC(C)(C3)C4=O)c2ccccc21` (stereo not drawn) it was 94%; in that of `CCCCOc1cc(C(=O)NCCN(CC)CC)c2ccccc2n1`, 79.8%.
On the same count and under the same terms, the value for `O=C(CSCc1ccccc1)NCCCN1CCOCC1` was 98%; that for `COC(=O)c1ccc(OCCCCN2CC(C)OC(C)C2)cc1` (stereo not drawn) was 95.9%.
The same measure, in the same setting: in the case of `CCOc1ccc(C(=O)NC(C)C2COc3ccccc3O2)cc1` (stereo not drawn) it was 110%; in that of `CSCC[C@H](NC(=O)OC(C)(C)C)C(=O)N1CCC(C(=O)N[C@@H](C)C(=O)O)CC1`, 89.4%; in that of `O=C(N/C(=C/C=C\c1ccccc1)C(=O)N1CCOCC1)c1ccc(Br)cc1`, 123%.
As to `COc1ccc2[nH]c(=O)c(CN(C(=O)c3ccco3)C(C)C)cc2c1`, the GFP response vs DMSO is 83.6%.
As for `COc1cc(-c2cccs2)cc(=O)c2c(C)oc(C)c12`, the GFP response vs DMSO was 142%.
On to `CCC(=O)O[C@]1(C(=O)CCl)[C@@H](C)C[C@H]2[C@@H]3CCC4=CC(=O)C=C[C@]4(C)[C@@]3(F)[C@@H](O)C[C@@]21C`, for which the GFP response vs DMSO was 91.5%.
As to `COCCN(CCOC)Cc1c(C)[nH]c2c(C)c(C)ccc2c1=O`, the GFP response vs DMSO is 93.7%.
On the same count and under the same terms, the value for `COc1ccccc1/C=C/C(=O)OCCN1CCOCC1` was 79.8%; that for `c1ccc(Cn2nnc3cnccc32)cc1` was 106%.
For the compound `Nc1cnn(C2OC(CO)C(O)C2O)c(=O)n1` (stereo not drawn), the GFP response vs DMSO was 102%.
For the compound `Cc1ccc(C(=O)Nc2ccccc2C(=O)NC(C(=O)O)C(C)C)cc1` (stereo not drawn), the GFP response vs DMSO was 115%.
As to `NC(CO)C(=O)NNCc1ccc(O)c(O)c1O` (stereo not drawn), the GFP response vs DMSO is 91.5%.
`CC12CCCCN1CCCc1c2[nH]c2ccccc12` (stereo not drawn): the GFP response vs DMSO was 82.8%.
As for `CN(C)CCN(Cc1ccc(Cl)cc1)c1ccccn1`, the GFP response vs DMSO was 114%.
On the same count and under the same terms, in the case of `CSc1cccc(NC(=O)/C=C/c2ccccc2)c1` it was 83.1%.
Consider `Cc1oc2cc(O)cc(O)c2c(=O)c1-c1ccc2c(c1)OCCCO2`, for which the GFP response vs DMSO is 128%.
The same measure, in the same setting: in the case of `CNC(=O)Oc1ccc2c(c1)[C@]1(C)CCN(C)[C@@H]1N2C` it was 112%; in that of `CCCCNc1ccc(C(=O)OCCN(C)C)cc1`, 103%; in that of `O=C(COc1cc(O)c2c(=O)c3ccccc3oc2c1)OCc1ccccc1`, 85.5%.
